Several values for one entry are separate records, joined by “and”; a condition that tells them apart may be missing. Equal entries are not always repeated. About 1,800 (0.5%) of roughly 360,000 compounds were called active. Many of the other results were omitted from the sample, so actives are more common in it than they were. Values without a mark were called inactive.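 The calls were made as follows: active = mean inhibition of at least 75% with every replicate also reaching 75%; inconclusive = mean inhibition at least 75% but some replicate below; inactive = mean inhibition below 75%.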

This test in a line: Shn3 3'UTR reporter decrease in osteoblasts – cell-based, Clone20 osteoblasts, firefly luciferase, set 2, Schnurri-3 inhibitor project, primary screen (AID 588674).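 Also: 0% = median of neutral control wells and 100% = pilot-screen positive control compound.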 The following applies: Clone20 osteoblast Shn3 3'UTR firefly luciferase, 24 h; at 12.5 µM; stronger effect = higher value.
Regarding `CN1OC[C@@H]2CN(C(=O)c3cccc4ccccc34)[C@H](c3ccc(N4CCCCC4)cc3)C[C@@H]21`, the inhibition was -9.07%.

Turning to `Cn1c(CCNS(=O)(=O)c2ccc(F)cc2)nnc1SCc1cccnc1`, the inhibition is -8.53%.

Take `O=C(O)C(=Cc1ccc([N+](=O)[O-])cc1)CCc1ccccc1`: the inhibition is -2.04%.

Regarding `S=C(NN=Cc1ccccn1)Nc1ccccn1`, the inhibition was 67.3%.

Consider `CC(=O)/C(=N\Nc1ccc(Cl)cc1Cl)Sc1cccc2cccnc12`, for which the inhibition was 93% (active).

Turning to `CCCCCCNC(=O)O[C@H]1CN(C(=O)OC(C)C)N(C(=O)OC(C)C)[C@@H]2CN(S(=O)(=O)c3ccc(C)cc3)C[C@]12O`, the inhibition was -14.9%.

Turning to `CN(CC1CCCO1)S(=O)(=O)c1ccc(C(=O)Nc2ccc([N+](=O)[O-])cc2)cc1` (stereo unspecified), the inhibition is 39.9%.

Turning to `COc1ccc(CN2CCOC2=O)cc1OC`, the inhibition is 15.9%.

Take `COc1ccccc1-n1c(SCC(=O)Nc2cccc(C(=O)O)c2)nnc1-c1ccccc1O`: the inhibition is -11.2%.

For `O=C(NCCOc1ccccc1)c1ccccc1F`, the inhibition is -74.7%.

As to `COc1ccc(C(=O)OCc2cc(=O)n3ccsc3n2)cc1F`, the inhibition was -7.31%.

Take `C=C(C)C(=O)O[C@H]1C/C(C)=C\C(=O)/C=C(\C)[C@H](O)[C@@H]2OC(=O)C(=C)[C@@H]21`: the inhibition is 87.7% (active).

In the case of `Cc1nn(Cc2ccccc2Cl)c(C)c1NC(=O)Cn1nc([N+](=O)[O-])c(Cl)c1C`, the inhibition was 3.56%.

On to `O=C(Cn1cc(C(=O)C2CC2)c2ccccc21)Nc1ccccc1Cl`, for which the inhibition was 87.4% (active).

In the case of `COCCn1c(SC(C)C(=O)NC2CC2)nnc1-c1cccc(C)c1` (stereo unspecified), the inhibition is 1.3%.

`Cc1cc(N)n2nc(-c3ccc(C(C)(C)C)cc3)cc2n1`: the inhibition was -5.54%.

Turning to `CCCOC(=O)c1[nH]c2c(c1C)C(=O)CC(c1cc(OC)c(OC)c(OC)c1)C2` (stereo unspecified), the inhibition is 83.2% (active).

As for `COc1cc(SC)ccc1C(=O)Nc1nc(C)cs1`, the inhibition was 86.2% (active).

Take `CSc1nnc(NC(=O)c2nc(S(=O)(=O)Cc3ccc(C)cc3)ncc2Cl)s1`: the inhibition was 97% (active).

Regarding `O=C(COC(=O)c1ccccc1SCC(=O)N1CCCC1)Nc1ccccc1OC(F)F`, the inhibition was -12.8%.

In the case of `c1ccc(CNc2ncnc3[nH]ncc23)cc1`, the inhibition was 14.2%.

Consider `O=C(CSc1ncnc2c1nnn2Cc1ccc(F)cc1)NC1CCCC1`, for which the inhibition is -2.06%.

`COc1ccccc1N1CCN(C(=O)C2Cc3ccccc3CN2C(=O)c2ccco2)CC1` (stereo unspecified): the inhibition is -11.8%.

Consider `Oc1c(CN2CCN(c3ccc(F)cc3)CC2)cc(Cl)c2cccnc12`, for which the inhibition is 83.5% (active).

In the case of `COc1ccc(NC(=O)C2Cc3c(-c4cccc(NC(C)=O)c4)ccnc3O2)cc1OC` (stereo unspecified), the inhibition was 47.1%.

Consider `COc1ccc(NC(=O)CN2C(=O)NC(C)(c3ccccc3)C2=O)cn1` (stereo unspecified), for which the inhibition was -47.7%.

Consider `CCOc1ccc(-n2c(SCC(=O)Nc3cc(C(=O)O)ccc3Cl)nc3ccccc3c2=O)cc1`, for which the inhibition is -1.51%.

Take `C=CCOc1ccccc1NC(=O)CN1C(=O)CNC1=O`: the inhibition was -14.9%.

For `OCCCNc1nccc(-c2cc(Nc3cccc(Cl)c3)ncn2)n1`, the inhibition was 96.3% (active).

Turning to `CCCN(CC(=O)Nc1ccccc1OC)C(=O)CCC(=O)c1ccc(F)cc1`, the inhibition is 8.98%.

In the case of `N#Cc1c(-c2ccc(F)cc2)cc(C2CC2)nc1SCC(=O)c1cccs1`, the inhibition is -3.6%.

`COCCNS(=O)(=O)c1cc(Br)ccc1OC`: the inhibition is -12.3%.

With `COc1ccc(CCNC(=O)CN(C)S(=O)(=O)c2ccc3nc(C)sc3c2)cc1OC`, the inhibition is -10.6%.

Regarding `CNS(=O)(=O)c1cccc(C(=O)OCCCC(=O)c2ccccc2)c1`, the inhibition was 41.8%.

On to `O=C(CSc1nc2ccccc2c(=O)n1CCCO)N1CCc2ccccc21`, for which the inhibition was 3.09%.

For `CN(C)S(=O)(=O)c1ccc(C(=O)NCC(C)(C)N2CCOCC2)cc1`, the inhibition was 23%.

Consider `CNS(=O)(=O)c1ccc2c(c1)[nH]c(=S)n2C`, for which the inhibition is 12.3%.

As for `COc1ccccc1OCCNc1cc(N2CCOCC2)ccc1[N+](=O)[O-]`, the inhibition was 40.1%.

`COc1cncc(-c2cnc3sc(NCCc4ccccn4)nn23)c1`: the inhibition is 21.9%.

With `Cc1ccc(-n2c(SCC(=O)N/N=C/C=C/c3ccccc3[N+](=O)[O-])nc3ccccc3c2=O)cc1`, the inhibition was 1.32%.

Consider `CC1(C)C2CCC1(C)C(OC(=O)c1ccc(O)cc1)C2` (stereo unspecified), for which the inhibition is 21.8%.

On to `CC(CN1CCCCC1)OC(=O)c1ccccc1Cl` (stereo unspecified), for which the inhibition was -3.13%.

For the compound `COc1ccc(CC(N)c2csc(NC(=O)NC(c3ccccc3)c3ccccc3)n2)cc1` (stereo unspecified), the inhibition is 80.7%.

Turning to `O=C(CCl)Nc1ccc(Sc2ccc(NC(=O)CCl)cc2)cc1`, the inhibition is 96.4% (active).

Regarding `COc1cc(OC)cc(C(=O)NC2CCN(C(=O)N3c4ccccc4Sc4ccccc43)CC2)c1`, the inhibition was 38.1%.

For `Cc1cccc(-n2ncc(Cl)c(Cl)c2=O)c1`, the inhibition is 94.3% (active).

In the case of `Oc1ccc2ccccc2c1N=Nc1nccs1`, the inhibition is 93.2% (active).

Turning to `Cc1cc(C)n(CCC(=O)N2CCN(S(=O)(=O)c3ccc(C)c(C)c3)CC2)n1`, the inhibition is -21.5%.

In the case of `Nc1ncnc2c1ncn2[C@@H]1O[C@H](C(=O)NCC(F)(F)F)[C@@H](O)[C@H]1O`, the inhibition is 2.47%.

Turning to `CCCN(CCC)CCNC(=O)c1cc2c(C)nc3ccccc3c2o1`, the inhibition is 24.7%.

On to `CC(C)Cn1cnc2c(SCc3ccc(Cl)cc3)nc(N)nc21`, for which the inhibition is 11.7%.

With `COc1ccc(C(C)(O)c2nc(-c3ccc(C)c(C)c3)cs2)cc1` (stereo unspecified), the inhibition is 8.01%.

For `C/C(=N\NC(=O)c1ccccc1F)c1ccccn1`, the inhibition is 94.8% (active).

For the compound `COc1ccc2c(c1)c(=Cc1ccc(N(C)C)cc1)c1cc(-c3ccccc3)[n+](C)n12`, the inhibition was 92.6% (active).

Take `Cc1cc(C)nc(N/N=C/c2c(CO)cnc(C)c2O)n1`: the inhibition was 39%.

As to `Cc1cccc(C(=O)Nc2nnc(S(=O)(=O)N3CCCCCC3)s2)c1`, the inhibition was -6.34%.

With `COc1ccc2c(c1OC)C(=O)OC2Nc1nc(-c2ccccc2)cs1` (stereo unspecified), the inhibition was 89.4% (active).

Regarding `CC(=O)Nc1ccc(SCC(=O)NC(=O)c2ccc(Cl)cc2)cc1`, the inhibition is 5.11%.

Consider `C[C@H](NC(=O)c1[nH]cnc1C(=O)Nc1nccs1)c1ccccc1`, for which the inhibition is -5.6%.

`COc1ccc(C(=O)NC2CCCc3c2cnn3-c2cccc(C)c2C)c(OC)n1` (stereo unspecified): the inhibition is 84.1%.

As for `COc1ccc(C(N)c2csc(NC(=O)Nc3cccc(C(F)(F)F)c3)n2)cc1` (stereo unspecified), the inhibition is 11.3%.

With `CC(C)N(C(=O)[C@H]1C[C@H](CC(=O)NC(C)(C)C)C(=O)N2CCc3c([nH]c4ccc(Cl)cc34)[C@]12C)C(C)C`, the inhibition is 26.9%.

Take `CC(=O)Nc1ccc(NC(=O)C(C)OC(=O)C2CC(=O)N(CCc3ccccc3)C2)cc1` (stereo unspecified): the inhibition was -14.3%.

On to `COc1ccccc1/C=C/C=N/n1c(-c2ccc(Cl)cc2Cl)n[nH]c1=S`, for which the inhibition was -1.5%.

For the compound `COc1cc(NC(=S)N2CCCC(C)C2)cc(OC)c1OC` (stereo unspecified), the inhibition was -25.8%.

With `COc1cc(/C=N/Nc2ccc(C)cc2)cc(Br)c1O`, the inhibition is 5.6%.

Consider `C[C@H](C(=O)CC(=O)OC(C)(C)C)[C@H](O)c1ccc(C(F)(F)F)cc1`, for which the inhibition was -13.2%.

Consider `O=C1C=C(c2cc(C(F)(F)F)cc(C(F)(F)F)c2)C[C@@H](c2ccc3c(c2)OCO3)C1`, for which the inhibition was 15%.

Turning to `O=C(CSc1nnnn1-c1ccc2c(c1)CCC2)Nc1ccc2c(c1)OCCO2`, the inhibition was 0.48%.

In the case of `Cc1ccc(C)c(NC(=O)CSc2nnc(Cc3cccn3C)n2-c2ccc(F)cc2)c1`, the inhibition was 7.47%.

On to `COc1ccc(CNc2nccs2)cc1`, for which the inhibition is -11%.

For the compound `Cc1nc2ccccc2c(C(=O)O)c1-c1ccccn1`, the inhibition was -12.3%.

As for `Clc1ccc(Cl)c(Oc2ccc(Oc3nc(Cl)ccc3Cl)cc2)n1`, the inhibition is -2.29%.

`COC(c1ccccc1)(c1ccccc1)C(Oc1nc(C)cc(C)n1)C(=O)O` (stereo unspecified): the inhibition is 5.7%.

With `C=CCC(CC=C)(C(N)=O)c1ccccc1`, the inhibition was 1.2%.

Consider `COC(=O)Cc1ccc(OC2(C)CCN(Cc3ccc4c(c3)OCCO4)C2)cc1` (stereo unspecified), for which the inhibition is -22.2%.

Consider `COc1cccc(/C=N/Nc2ncc(C(F)(F)F)cc2Cl)c1O`, for which the inhibition was 89.9% (active).

As to `Cn1nccc1C(=O)NC1CCCc2c1cnn2-c1ccccc1F` (stereo unspecified), the inhibition was 90.2% (active).

Turning to `CCc1ccc(NC2Nc3cc(C)nn3S2)cc1` (stereo unspecified), the inhibition was -59%.

In the case of `CCOC(=O)C1=CCC(c2ccc(F)cc2)N(S(=O)(=O)c2ccc(C)cc2)C1` (stereo unspecified), the inhibition is 10.7%.

For the compound `CC1=NNC(=O)C1CCC(=O)N/N=C\c1cccc(Cl)c1` (stereo unspecified), the inhibition is -5.12%.

Turning to `C=CCOc1nc2c(c(=O)n(C)c(=O)n2C)n1Cc1ccc(Cl)cc1Cl`, the inhibition is 86.3% (active).

`COc1cc(C(C)=O)ccc1OC(C)C(=O)Nc1ccc(S(=O)(=O)N2CCCC2)cc1` (stereo unspecified): the inhibition was -9.75%.

As for `Cc1cccc(N2CCN(C(c3ccccc3)c3nnnn3CC3CCCO3)CC2)c1C` (stereo unspecified), the inhibition is 20.4%.

On to `O=C(Oc1ccccc1)Oc1ccc2c(c1)oc(=O)c1ccccc12`, for which the inhibition was -6.2% and -3.28%.

As to `Cc1ccc(S(=O)(=O)CCC(=O)Nc2nnc(CC(C)C)s2)cc1`, the inhibition is -5.29%.

`Oc1c(CN2CCCC2)cc(COCc2ccccc2)c2cccnc12`: the inhibition is 86% (active).

As to `CCOC(=O)c1cc(-c2ccccc2C)n(Cc2cc(C)no2)n1`, the inhibition is 4.57%.

As to `CN(CC(=O)Nc1cccc(F)c1)C(=O)C1=COCCO1`, the inhibition is -7.61%.

Consider `C/C(CC1CC(C)(C)OC1=O)=N/Nc1nc(-c2ccccc2)cs1` (stereo unspecified), for which the inhibition was -73.7%.

In the case of `Cc1cc(=O)oc2c3c(cc(OCC(=O)NCC(O)c4ccccc4)c12)OC(C)(C)CC3` (stereo unspecified), the inhibition is 0.998%.

The record behind these values is PubChem BioAssay AID588674 (Broad Institute, 2011).
